Screening results (PubChem)
The sample as a whole holds a higher share of hits than the screen did.
GIRK2 act = GIRK2 channel activators by thallium flux. P48051. HEK293 GIRK2/NPY4 cells, thallium flux fluorescence. activation (% efficacy), % for hits at 37.5 µM. 34,000 tested, under 10 active;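 active = primary screen hit, no activity in plain HEK293 cells, and in GIRK2-only cells above 5% efficacy rising with concentration; inactive = the rest, including fluorescent compounds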;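 note: efficacy is normalized control-subtracted fluorescence 15 s after thallium addition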
Target sequence (P48051 whole entry, looked up): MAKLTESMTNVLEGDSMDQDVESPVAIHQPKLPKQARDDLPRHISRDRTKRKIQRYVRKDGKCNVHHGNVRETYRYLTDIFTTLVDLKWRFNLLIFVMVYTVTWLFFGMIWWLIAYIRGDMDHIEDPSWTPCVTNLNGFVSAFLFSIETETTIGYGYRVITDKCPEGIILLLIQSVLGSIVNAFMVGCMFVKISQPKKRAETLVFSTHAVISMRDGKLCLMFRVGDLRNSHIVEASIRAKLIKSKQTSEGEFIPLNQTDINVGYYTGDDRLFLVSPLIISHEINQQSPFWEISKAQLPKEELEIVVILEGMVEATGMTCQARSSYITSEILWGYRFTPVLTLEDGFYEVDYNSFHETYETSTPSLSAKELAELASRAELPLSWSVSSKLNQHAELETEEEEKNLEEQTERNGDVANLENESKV
GluA2 TARP mod = modulates AMPAR-stargazin complexes | HEK293 GluA2+stargazin, membrane potential dye (FDSS), glutamate EC50; hits were called plate by plate, in both directions | calls only at 30 µM | actives 3.5% (n = 40,000) | AID 1259245;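 active = any of four per-well response measures lying three or more SD from its plate-wide compound average, in either direction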
Each line names hits and unclear results; the compound was inactive in the other large screens.

O=S(=O)(NCC(O)c1ccc(C(F)(F)F)cc1)c1ccc(F)c(Cl)c1 (stereo not drawn)	GluA2 TARP mod active
O=C(NCC1CCN(C2CCCC2)CC1)NC(c1ccccc1)c1ccccc1	none
COc1ccc(S(=O)(=O)N2CCN(Cc3nnnn3-c3ccc(C)cc3)CC2)cc1C	GluA2 TARP mod active
O=C(NCc1ccc2c(c1)OCO2)C(=O)NCC(O)c1ccc(C(F)(F)F)cc1 (stereo not drawn)	none (no result: GIRK2 act)
CCNC(=O)CSc1nc(-c2ccccc2)c(NC(=O)C(C)(C)Oc2ccc(Cl)cc2)s1	GluA2 TARP mod active
Cc1cnc2c(c1SCC(=O)NC1CCCC1)c(=O)n(C)c(=O)n2C	none
O=C(CS(=O)(=O)Cc1ccccc1)Nc1cc(Cl)cc(Cl)c1	none
COc1cccc(-n2c(C)cn3c4c(=O)n(CCc5ccccc5)c(=O)n(C)c4nc23)c1	none (no result: GIRK2 act)
COc1ccc(-c2nc(SC(CC(=O)NCCc3ccccc3)c3ccc(C)cc3)n[nH]2)cc1 (stereo not drawn)	none (no result: GIRK2 act)
Cc1c(C)n2c3c(=O)n(CC(N)=O)c(=O)n(C)c3nc2n1C(C)C	none
Nc1c(C(=O)N2CCCC2)sc2nc(-c3ccco3)c3c(c12)CCCC3	GluA2 TARP mod active (no result: GIRK2 act)
O=C(Nc1ccc2ncsc2c1)c1ccc(S(=O)(=O)N2CCOCC2)cc1	none
N#Cc1cccc(NC(=O)CSc2ncc(S(=O)(=O)c3cccs3)c(N)n2)c1	none
COC(=O)c1sccc1NC(=O)C1CC(=O)c2ccccc21 (stereo not drawn)	none
Cc1cccc(Nc2ccc(N3CCN(S(=O)(=O)N(C)C)CC3)nn2)n1	GluA2 TARP mod active
O=C(NCC(=O)N1CCOC(c2ccccc2)C1)C1CC1 (stereo not drawn)	none (no result: GluA2 TARP mod)
Cc1ccc(OCC(O)Cn2c(N3CCN(C)CC3)nc3c2c(=O)n(C)c(=O)n3C)cc1C (stereo not drawn)	GluA2 TARP mod active (no result: GIRK2 act)
C=CCCC(=O)NCC#CCN1CCc2ccccc2C1	none
CCOc1cn(-c2ccc(F)cc2)nc1C(=O)NC1CCCCC1C (stereo not drawn)	GluA2 TARP mod active
O=C(NCC(O)c1ccsc1)C1CC1 (stereo not drawn)	none
CCn1c(SCc2nc(-c3ccc(OC)c(OC)c3)no2)nc2ccccc2c1=O	GluA2 TARP mod active (no result: GIRK2 act)
O=S(=O)(NCC(O)c1ccc(C(F)(F)F)cc1)c1ccccc1Cl (stereo not drawn)	none
COc1cn(CC(=O)Nc2ccc(C)cc2)c(CSc2nc(C)cs2)cc1=O	GluA2 TARP mod active
COc1ccc(S(=O)(=O)N2CCN(c3ccc(-c4cccs4)nn3)CC2)cc1OC	none
CCS(=O)(=O)NCC1(c2cccs2)CCOCC1	GluA2 TARP mod active
COCCn1c(C(=O)Nc2ccc(F)c(Cl)c2)cc2c(=O)n(C)c(=O)n(C)c21	GluA2 TARP mod active
COc1ccc(S(=O)(=O)N2CCOC23CCN(C(=O)c2cc(C)oc2C)CC3)cc1	none
O=C(CCc1ccccc1)NCCC(O)c1ccccc1 (stereo not drawn)	GluA2 TARP mod active
Cc1c(C)n2c3c(=O)n(C)c(=O)n(C)c3nc2n1CC(O)CO (stereo not drawn)	GluA2 TARP mod active
COc1ccc(NC(=O)Cn2cc(OC)c(=O)cc2CSc2nnnn2C)cc1OC	GluA2 TARP mod active
CCn1c(SCc2nc(-c3ccc(OC)cc3OC)no2)nc2ccccc2c1=O	none (no result: GIRK2 act)
Cc1nc(C)c(C(=O)N2CCN(c3ccc4nnc(-c5ccco5)n4n3)CC2)s1	none
Cc1ccc(S(=O)(=O)N2CCN(c3ccc4nnc(C)n4n3)CC2)cc1C	GluA2 TARP mod active
COc1ccc(OC)c(NC(=O)c2nn(-c3ccc(F)cc3)cc2OCc2ccccc2)c1	none
CS(=O)(=O)N1CCC(Cn2c(C(F)(F)F)nc3ccccc32)CC1	none
O=C(NCc1ccsc1)c1ccc2c(c1)OCO2	none
COC(=O)c1ccc2c(=O)n(C3CCN(Cc4ccccc4)CC3)c(=S)[nH]c2c1	none
CCN(CC)CCn1c(C)cn2c3c(=O)n(CCc4ccccc4)c(=O)n(C)c3nc12	GluA2 TARP mod active
Cc1cc(C)cc(N2C(=O)N(Cc3ccc(F)cc3Cl)C3CS(=O)(=O)CC32)c1 (stereo not drawn)	none
CCOC(=O)N1CCc2c(sc(NC(=O)CCc3ccccc3)c2-c2nc3ccccc3s2)C1	none (no result: GIRK2 act)
COc1ccc(Cl)cc1C(=O)Nc1sc(SCC(N)=O)nc1-c1ccccc1	none
COc1cc(/C=C2\Oc3cc(OC(=O)c4c(OC)cccc4OC)ccc3C2=O)cc(OC)c1OC	none (no result: GIRK2 act)
Fc1ccccc1Nc1nc(N2CCOCC2)c2ccccc2n1	GluA2 TARP mod active (no result: GIRK2 act)
O=c1[nH]c2sc3c(c2c(=O)n1-c1ccccc1)CCCC3	none
NC(=O)CSc1nc(-c2ccccc2)c(NC(=O)CC2CCCC2)s1	GluA2 TARP mod active
CCS(=O)(=O)c1ccc(C(=O)N(CCN2CCOCC2)c2nc3c(Cl)cccc3s2)cc1	none
N#Cc1ccc(NC(=O)CSc2ncc(S(=O)(=O)c3cccs3)c(N)n2)cc1	GluA2 TARP mod active
COc1ccc(C)c2sc(N(Cc3ccncc3)C(=O)c3ccc(C#N)cc3)nc12	none
CC(C)C(=O)NCCCn1nc(-c2ccco2)ccc1=O	none
Cc1ccc(S(=O)(=O)CCCC(=O)Nc2ccccc2Oc2ccccc2)cc1	GluA2 TARP mod active
COc1cc(N2CCN(S(=O)(=O)c3c(C)noc3C)CC2)nc(OC)n1	none
Cc1cc(N2CC(C)OC(C)C2)nc2ccccc12 (stereo not drawn)	GluA2 TARP mod active (no result: GIRK2 act)
CCc1ccc(S(=O)(=O)N2CC(c3nc(Cc4ccccc4OC)no3)C2)s1	none (no result: GluA2 TARP mod)
CS(=O)(=O)c1ccc(CC(=O)Nc2nc(-c3ccc(Oc4ccccc4)cc3)cs2)cc1	none (no result: GIRK2 act)
COc1ccc(C=O)cc1Cn1c(=O)n(CCCCC(=O)NC2CCCC2)c(=O)c2ccccc21	none
CC(C)c1cc(=O)n(CC(=O)Nc2cccc(C(F)(F)F)c2)cn1	none
COCCn1c(C(=O)Nc2ccccc2)cc2c(=O)n(C)c(=O)n(C)c21	none
COc1ccc(S(=O)(=O)N2CCCCC2CC(=O)NCc2ccc(Cl)cc2)cc1 (stereo not drawn)	none (no result: GIRK2 act)
COc1cc(/C=C2\SC(=S)N(c3ccc(C(=O)O)c(O)c3)C2=O)ccc1O	GluA2 TARP mod active (no result: GIRK2 act)
COc1ccc(-c2csc(-n3nc(C)cc3NC(=O)Cc3cccs3)n2)cc1OC	none
COc1ccc([N+](=O)[O-])cc1NC(=O)c1ccc(S(=O)(=O)N(C)C2CCCC2)cc1	none (no result: GIRK2 act)
CCCc1c(C(=O)NCc2ccccc2OC)nnn1-c1ccccc1	none
C#CC1(OCC(O)CN2CCOCC2)CCCCC1 (stereo not drawn)	none
COc1cc(/C=C/C(=O)Nc2nncs2)cc(OC)c1OC	GluA2 TARP mod active
Cc1cc(NC(=O)c2ccc(N3CCCCC3)nn2)on1	GluA2 TARP mod active
Cn1c(=O)[nH]c(=O)c2c1nc(N1CCNCC1)n2CC(O)COc1ccc(Cl)cc1 (stereo not drawn)	GluA2 TARP mod active (no result: GIRK2 act)
Cc1cc(C)cc(C(=O)N2CCN(c3nccn3-c3cccc(Cl)c3)CC2)c1	none
CCOC(=O)c1c(NC(=O)COc2cccc3c2CCN(Cc2ccccc2F)C3=O)sc2c1CCC2	none (no result: GIRK2 act)
CCCn1c(-c2ccc(OC)cc2)nc2c(c(=O)c3ccccc3n2C)c1=O	none (no result: GIRK2 act)
Cc1ccnc(Nc2ccc(N3CCN(S(=O)(=O)c4ccc(F)cc4)CC3)nn2)c1	none (no result: GluA2 TARP mod)
CN1CCC(CNC(=O)c2cccc(C(F)(F)F)c2)CC1	none (no result: GIRK2 act)
CCN1CCc2c(sc(NC(=O)c3cc4ccccc4o3)c2-c2nc3ccccc3s2)C1	none (no result: GIRK2 act)
CC(C)c1ccc(-n2nnc(C(=O)NC3CCCCC3)c2N)cc1	none
CC(C)(C)C(=O)N1CCN(Cc2nnnn2-c2ccccc2)CC1	none
COc1ccccc1CNC(=O)C(=O)NCCC1CCCCN1S(=O)(=O)c1ccccc1 (stereo not drawn)	GluA2 TARP mod active (no result: GIRK2 act)
